About 79,000 compounds went through this panel and 15% of them were active in at least one assay; those are over-represented in the sample as a whole. Calls of active or inactive are those of the source. No stated cut-off is given here; in the data, active means growth inhibition above about 70%; inactive means the rest.
How the values were obtained:
[1] = NCI Yeast Anticancer Drug Screen. Data for the rad50 strain (AID 155);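 further: 0% = growth of vehicle-only cultures of the same strain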; details: S. cerevisiae rad50 strain growth inhibition; at 50.0 µM; active compounds read high
Method in brief: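 Compounds were tested on a yeast strain with an engineered DNA damage repair alteration; the reported value is growth inhibition normalised to vehicle treatment.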

[2] = NCI Yeast Anticancer Drug Screen. Data for the mec2-1 strain (AID 157); details: S. cerevisiae mec2-1 strain, at 50.0 µM, active compounds read high
Method in brief: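 Mutant yeast (mec2-1) grown with compound; growth inhibition relative to vehicle control reported.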

[3] = NCI Yeast Anticancer Drug Screen. Data for the sgs1 mgt1 strain (AID 161);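 further: 0% = growth of cultures given vehicle only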; details: S. cerevisiae sgs1 mgt1 strain, at 50.0 µM, active compounds read high
Method in brief: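 Yeast cells carrying a defined DNA-repair defect were exposed to test compounds. Growth inhibition was measured relative to vehicle-treated controls.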

[4] = NCI Yeast Anticancer Drug Screen. Data for the cln2 rad14 strain (AID 165);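 further: 0% = growth equal to vehicle treated cultures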; details: S. cerevisiae cln2 rad14 strain, at 50.0 µM, active compounds read high
Method in brief: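 Readout is yeast growth inhibition versus vehicle-treated controls, using a strain with cln2 and rad14 alterations exposed to compound.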

[5] = NCI Yeast Anticancer Drug Screen. Data for the bub3 strain (AID 167); details: S. cerevisiae bub3 mutant strain, at 50.0 µM, active compounds read high
Method in brief: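 Growth of a checkpoint-deficient yeast mutant is measured after compound exposure. Values represent inhibition relative to vehicle.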

[6] = NCI Yeast Anticancer Drug Screen. Data for the mlh1 rad18 strain (AID 175); details: S. cerevisiae mlh1 rad18 strain growth inhibition; at 50.0 µM; active compounds read high
Method in brief: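 Genetically defined yeast (DNA repair-deficient) exposed to compounds; growth inhibition determined relative to vehicle.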

Measured: growth inhibition

NC(=O)CSCC(N)C(=O)O (stereo unspecified)
inactive: [1] -9.75% | [2] -26.4% | [3] -13.1% | [4] -21.9% | [5] -28.5% | [6] -20%

Cn1cnc([N+](=O)[O-])c1Sc1nc2ncccc2[nH]1
inactive: [1] -5.6% | [2] -7.1% | [3] -20.1% | [4] 16.6% | [5] -8.9% | [6] 0%

C/C=C/c1ccc(O)c(OC)c1
inactive: [1] 13.1% | [2] -11.6% | [3] 4.85% | [4] -5.95% | [5] -3.25% | [6] -9.3%

CC(=O)NCc1cccc[n+]1[O-]
inactive: [1] 14.8% | [2] -12% | [3] -3.8% | [4] -59.3% | [5] -6.85% | [6] -7.2%

N#CCCCCBr
inactive: [1] 12.4% | [2] 6.95% | [3] -4.2% | [4] -50.7% | [5] 15.6% | [6] 7.5%

O=C1C2Cc3ccccc3CN2C(=O)N1CCN1CCCC1 (stereo unspecified)
inactive: [1] -19.1% | [2] -33.7% | [3] -12.1% | [4] 4.3% | [5] -22.6% | [6] 8%

O=[N+]([O-])c1ccc(Oc2ccccc2-c2ccccc2)c([N+](=O)[O-])c1
inactive: [1] -2% | [2] -3.7% | [3] 11.6% | [4] -73.7% | [5] 8.2% | [6] 14.4%

CC(=O)NC(CCCCN)C(=O)NCc1ccccc1 (stereo unspecified)
inactive: [1] -1.95% | [2] -12% | [3] -12.1% | [4] 11.1% | [5] -19% | [6] -20.4%

CCCOC(=O)OCCC
inactive: [1] -9.8% | [2] -37.3% | [3] -4.9% | [4] 2.9% | [5] -31.8% | [6] -10.9%

COc1cc(/C=C/c2ccc(/C=C/c3cc(OC)c(OC)c(OC)c3)cc2)cc(OC)c1OC
inactive: [1] 11.2% | [2] -5.65% | [3] -29.9% | [4] 1.8% | [5] -8.75% | [6] -9.9%

CC(=O)n1c(N)nc2ccccc21
inactive: [1] 21.3% | [2] -2.85% | [3] 6.95% | [4] 3.4% | [5] 1.45% | [6] 28.8%

Cc1ccc2c(c1)C(c1ccccc1)(c1ccccc1)OC2
inactive: [1] 8.65% | [2] 41.4% | [3] 9.45% | [4] -10.8% | [5] 10.4% | [6] 13.6%

O=[N+]([O-])c1nccn1CC(O)CN1CCCCC1 (stereo unspecified)
inactive: [1] 5.95% | [2] -1.15% | [3] 16.8% | [4] -4.85% | [5] -7.85% | [6] 18.9%

NC1=C(O)C(=O)C(c2cccc(O)c2)O1 (stereo unspecified)
inactive: [1] -8.1% | [2] -10.1% | [3] 7.9% | [4] -5.05% | [5] 3.2% | [6] 8.45%

CC(C)CC(O)C(CC(=O)Nc1ccccc1)S(=O)(=O)c1ccccc1 (stereo unspecified)
inactive: [1] -21.9% | [2] -16.4% | [3] -6.3% | [4] -28.6% | [5] -15.1% | [6] -11.8%

CC#CC(O)(C(=O)OC1CCC2CCC1N2C)C1CCCC1 (stereo unspecified)
inactive: [1] -25.5% | [2] -8.9% | [3] -23.3% | [4] 6.2% | [5] -3.4% | [6] -4.65%

CC(=O)Nc1cc(F)c(N=Nc2ccc(F)cc2)c(F)c1
inactive: [1] 5.3% | [2] -0.6% | [3] 13.4% | [4] -36.9% | [5] -16.1% | [6] 3.45%

Nc1c(C(=O)Nc2cccc3c2C(=O)c2ccccc2C3=O)ccc2c1C(=O)c1ccccc1C2=O
inactive: [1] 35.1% | [2] 10.1% | [3] 43.3% | [4] 26.7% | [5] 2.75% | [6] 24%

NC(=O)CC1(C(=O)O)c2ccccc2-c2ccccc21
inactive: [1] 17.1% | [2] -14.2% | [3] 2.65% | [4] -7.55% | [5] 14.6% | [6] -3.95%

O=C(Cc1ccccc1)NN1C(=O)/C(=C\c2ccccc2)SC1=Nc1ccccc1
inactive: [1] 12% | [2] -1.35% | [3] 19.3% | [4] 35.5% | [5] 9.15% | [6] 10.8%

CCOC(=O)C1=CN(C)C=C(Br)C1C#N (stereo unspecified)
inactive: [1] -2.2% | [2] 10.1% | [3] 4.55% | [4] 6.45% | [5] 8.1% | [6] -4.75%

CC1Cc2cc(O)ccc2C2[C@@H]1C1CC[C@H](O)[C@@]1(C)C[C@@H]2O[N+](=O)[O-] (stereo partly specified)
inactive: [1] 18.5% | [2] 19.7% | [3] 55.8% | [4] 47.3% | [5] 60.9%
active: [6] 83%

NCCCOC12CC3CC(CC(C3)C1)C2
inactive: [1] 6.1% | [2] -4.05% | [3] 38.8% | [4] -50.4% | [5] 7.6% | [6] 15.8%

COc1ccc2nccc(N)c2c1
inactive: [1] 31.9% | [2] -7.95% | [3] 15.1% | [4] 11.5% | [5] -8.05% | [6] 20.9%

CC1(C)S[C@@H]2[C@H](NC(=O)/C=C/c3ccccc3)C(=O)N2[C@H]1C(=O)O
inactive: [1] 15.3% | [2] 9.5% | [3] 9.2% | [4] 0.6% | [5] 25.6% | [6] -5.5%

CCCCCCCC[N+](C)(C)CC#CC[N+](C)(C)CCCCCCCC
inactive: [1] 46.2% | [2] -14.3% | [3] 13.9% | [4] -1.65% | [5] 11.1% | [6] 44.1%

CC(=O)OC1=NCC(OC(C)=O)=NC1
inactive: [1] 5.2% | [2] 13.9% | [3] 2.25% | [4] -16.9% | [5] 2.65% | [6] 6.5%

NNC(=O)CC(=O)Nc1ccccc1F
inactive: [1] -7.9% | [2] -16.9% | [3] -6.4% | [4] 7.15% | [5] 0.85% | [6] -2.85%

CC(C)CC/C(=N\NC(N)=O)C1CCOCC1
inactive: [1] -3.1% | [2] 14.2% | [3] 9.25% | [4] -7.2% | [5] -0.05% | [6] -3.85%

CN1C(=O)NC(=O)C1(C)C=O (stereo unspecified)
inactive: [1] 2.8% | [2] 0.9% | [3] -2.7% | [4] 5.95% | [5] 10.9% | [6] -12.1%

CCOC(=O)/C=C/SCCC(=O)OC
inactive: [1] 37.3% | [2] 21.9% | [3] 7.9% | [4] 12.4% | [5] 15% | [6] 40.8%

CCOC(=O)N1C=Cc2c(c3ccccc3n2C)N1C(=O)OCC
inactive: [1] 3.85% | [2] 1% | [3] 2.15% | [4] -6.3% | [5] 5.7% | [6] -6.95%

O=c1[nH][nH]c(=O)c(Cl)c1Cl
inactive: [1] 1.55% | [2] 1.6% | [3] -17.5% | [4] 0.25% | [5] -0.85% | [6] 13.3%

CNc1ccccc1C(=O)N/N=C/c1c(O)ccc2ccccc12
inactive: [1] -3.15% | [2] 18.3% | [3] 19% | [4] -10.3% | [5] 36.1% | [6] 2.45%

CN1C(=O)C(=O)N(C)C(=O)C1=O
inactive: [1] 8.75% | [2] 11.2% | [3] 10.7% | [4] 7.1% | [5] 12.8% | [6] 9.6%

COc1cccc2c1C(=O)c1c(O)c3c(c(O)c1C2=O)CC(O)(C(C)=O)CC3O (stereo unspecified)
inactive: [1] 61.5% | [2] 12.5% | [3] 39% | [4] 17.1% | [5] 34.4% | [6] 50.5%
